Assay results: PubChem BioAssay AID1159580 (chemical genetic matrix, 2015)
Hit rate of the full screen: of about 5,500 compounds, about 2,000 (36%) were called active. About 18% were inconclusive and are not listed. Cut-off read from the data, not from the text of the source: active = normalized growth mostly below about 0.91 (no sharp cut-off); inconclusive = no clear call, values can overlap the other calls; inactive = mostly above about 0.92. The list shows a part of the results.

Assay: chemical genetic growth profiling, strain panel (AID 1159580);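 note: tested at 20 µM; growth read once vehicle control cultures reached saturation at 30 °C; 1 = growth at the plate median or of vehicle wells; lower values mean less growth of the strain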
Conditions: S. cerevisiae deletion strains, growth OD

Measured: normalized growth

COc1ccc(CN(CCN(C)C)c2ncccn2)cc1
inactive: locus YAL021C, strain ccr4, stronger effect = lower value 1.01 | locus YAL026C, strain drs2, stronger effect = lower value 1.04 | locus YAL030W, strain snc1, stronger effect = lower value 0.997 | locus YBL061C, strain skt5, stronger effect = lower value 1.01 | locus YBR009C, strain hhf1, stronger effect = lower value 1.01 | locus YBR023C, strain chs3, stronger effect = lower value 1.01 | locus YBR171W, strain sec66, stronger effect = lower value 1.01 | locus YBR231C, strain swc5, stronger effect = lower value 1.04 | locus YBR279W, strain paf1, stronger effect = lower value 1.01 | locus YCL011C, strain gbp2, stronger effect = lower value 1.01 | locus YCL016C, strain dcc1, stronger effect = lower value 1.01 | locus YCL061C, strain MRC1, stronger effect = lower value 1.02 | locus YCL069W, strain vba3, stronger effect = lower value 1.01 | locus YCR088W, strain abp1, stronger effect = lower value 1.01 | locus YDL005C, strain med2, stronger effect = lower value 1.01 | locus YDL040C, strain nat1, stronger effect = lower value 1.02 | locus YDR001C, strain nth1, stronger effect = lower value 1.02 | locus YDR069C, strain doa4, stronger effect = lower value 1 | locus YDR137W, strain rgp1, stronger effect = lower value 1.01 | locus YDR159W, strain sac3, stronger effect = lower value 0.992 | locus YDR195W, strain ref2 1 | locus YDR297W, strain sur2, stronger effect = lower value 1.02 | locus YDR334W, strain swr1, stronger effect = lower value 0.998 | locus YDR335W, strain msn5, stronger effect = lower value 1.01 | locus YDR392W, strain spt3, stronger effect = lower value 1.03 | locus YEL003W, strain gim4, stronger effect = lower value 1.01 | locus YEL037C, strain rad23, stronger effect = lower value 1.01 | locus YEL061C, strain CIN8 (second series), stronger effect = lower value 1 | locus YER015W, strain faa2, stronger effect = lower value 1.02 | locus YER016W, strain bim1, stronger effect = lower value 1.02 | locus YER111C, strain swi4, stronger effect = lower value 1.02 | locus YER155C, strain BEM2 (second series), stronger effect = lower value 1.05 | locus YFR010W, strain ubp6, stronger effect = lower value 1.01 | locus YGL167C, strain pmr1, stronger effect = lower value 1.02 | locus YGL173C, strain kem1, stronger effect = lower value 1.03 | locus YGL227W, strain vid30, stronger effect = lower value 1.01 | locus YGL240W, strain doc1, stronger effect = lower value 1.01 | locus YGL253W, strain hxk2, stronger effect = lower value 1.02 | locus YHR013C, strain ard1, stronger effect = lower value 1.01 | locus YHR027C, strain rpn1, stronger effect = lower value 1.01 | locus YHR030C, strain SLT2, stronger effect = lower value 1 | locus YHR079C, strain IRE1, stronger effect = lower value 1 | locus YHR142W, strain chs7, stronger effect = lower value 1.04 | locus YJL092W, strain hpr5, stronger effect = lower value 1.03 | locus YJL095W, strain BCK1 (second series), stronger effect = lower value 1.01 | locus YJL095W, strain BCK1, stronger effect = lower value 1 | locus YJL115W, strain asf1, stronger effect = lower value 1.01 | locus YJL129C, strain trk1, stronger effect = lower value 1.01 | locus YJL154C, strain vps35, stronger effect = lower value 1.01 | locus YJL164C, strain tpk1, stronger effect = lower value 1.02 | locus YJL166W, strain qcr8, stronger effect = lower value 0.995 | locus YJR066W, strain TOR1, stronger effect = lower value 0.954 | locus YKL160W, strain elf1, stronger effect = lower value 1.02 | locus YKR026C, strain gcn3, stronger effect = lower value 1 | locus YKR091W, strain srl3, stronger effect = lower value 1 | locus YLL001W, strain dnm1, stronger effect = lower value 1.01 | locus YLL026W, stronger effect = lower value 1 | locus YLL041C, strain sdh2, stronger effect = lower value 0.995 | locus YLR027C, strain aat2, stronger effect = lower value 1.01 | locus YLR113W, strain HOG1, stronger effect = lower value 1 | locus YLR221C, strain rsa3, stronger effect = lower value 0.998 | locus YLR258W, strain gsy2, stronger effect = lower value 1.03 | locus YLR262C, strain YPT6 (second series), stronger effect = lower value 1.01 | locus YLR320W, strain mms22, stronger effect = lower value 1.01 | locus YLR342W, strain FKS1, stronger effect = lower value 1.02 | locus YLR357W, strain rsc2, stronger effect = lower value 1.01 | locus YLR370C, strain arc18, stronger effect = lower value 1.03 | locus YLR384C, strain iki3, stronger effect = lower value 1.02 | locus YML120C, strain ndi1, stronger effect = lower value 1.01 | locus YMR058W, strain fet3, stronger effect = lower value 1.03 | locus YMR125W, strain sto1, stronger effect = lower value 1.01 | locus YMR129W, stronger effect = lower value 1.02 | locus YMR205C, strain PFK2, stronger effect = lower value 1.02 | locus YMR231W, strain pep5, stronger effect = lower value 1.02 | locus YNL071W, strain lat1, stronger effect = lower value 1.02 | locus YNL183C, strain NPR1, stronger effect = lower value 0.943 | locus YNL209W, strain ssb2, stronger effect = lower value 1.03 | locus YNL248C, strain rpa49, stronger effect = lower value 1.03 | locus YNL322C, strain KRE1 (second series), stronger effect = lower value 1.02 | locus YNR049C, strain mso1, stronger effect = lower value 1.01 | locus YOR001W, strain rrp6, stronger effect = lower value 1.01 | locus YOR070C, strain gyp1, stronger effect = lower value 1.02 | locus YOR080W, strain dia2, stronger effect = lower value 1.01 | locus YOR083W, strain WHI5, stronger effect = lower value 0.981 | locus YOR106W, strain vam3, stronger effect = lower value 1.02 | locus YOR231W, strain MKK1, stronger effect = lower value 0.99 | locus YOR265W, strain rbl2, stronger effect = lower value 1.02 | locus YOR270C, strain vph1, stronger effect = lower value 1.03 | locus YOR290C, strain snf2, stronger effect = lower value 1.02 | locus YPL051W, strain arl3, stronger effect = lower value 1.02 | locus YPL078C, strain atp4, stronger effect = lower value 1.02 | locus YPL106C, strain sse1, stronger effect = lower value 0.994 | locus YPL240C, strain hsp82, stronger effect = lower value 0.999 | locus YPL256C, strain CLN2, stronger effect = lower value 0.991
